In PubChem BioAssay (NCATS) one finds Potency data, which are given here for 22 compounds.

Each structure is given as a SMILES string. Results filed as inconclusive are left out. Activity calls are given as the source filed them. The call rests on the fitted dose curve; in most records, active means well fitted inhibition curve with a large enough effect; inconclusive means small, poorly fitted or top-dose-only effect; inactive means flat fitted curve, though single readings scatter. Numbered stars: 1 amine (or outer) side, 2 acyl side, 3 side chain; on linkers, the order of the positions; unused ones are H or OH. Bridge positions count the residues as written; N and C are the ends. Square brackets hold non-standard residues; d marks the D form. Peptide text beside a SMILES is read from it. I, II: the chains in the order shown. Actinocin(9to1) = Cc1c2oc3c(C)ccc(C(=O)[*:1])c3nc-2c(C(=O)[*:2])c(N)c1=O; NMeV = CN[C@H](C(=O)O)C(C)C; Sar = CNCC(=O)O

Test in all cases: qHTS profiling for inhibitors of Plasmodium falciparum proliferation (AID 504749); further: nearly all actives have a fitted effect of over 60% in size
Common to all, as to settings: P. falciparum in erythrocytes, SYBR Green DNA, 72 h; series mostly up to 28.7 µM
A general note: Quantitative high-throughput screening tests each substance at several concentrations.

One assay concerns DFO2036. Summed up: (§1)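 Each compound contacts P. falciparum-infected red blood cells for 72 h at 37 C; lysis buffer (Tris, EDTA, saponin, Triton X, SYBR Green I) is added and fluorescence measured next morning; values normalized to controls.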
For another assay, the system named is DIV14. Summed up: as §1
The subject of a further assay is DIV17. Summed up:
as §1

For the next assay, the system named is DIV30. Summed up: as §1
The subject of the next assay is Dd2. In outline: as §1
The test system of a further assay is ECU. Summed up: as §1
The subject of a further assay is FAB9. Summed up: as §1
In a further assay the test system is GB4. Summed up:
as §1

In a further assay the test system is HB3. Summed up: as §1
In a further assay the test system is ICS. In outline: as §1
Potency means the concentration at half of the fitted maximal effect.

`O=C(Nc1ccc(Cl)c(Cl)c1)C1CC1`: the Potency entry in the assay on DFO2036, with DIV14, in the assay on DIV17, with DIV30, in the assay on Dd2 and in the assay with ECU was “inactive” throughout. The Potency entry in the assay on FAB9, with GB4, in the assay with HB3 and in the assay on ICS was “inactive” each time.

Turning to `Oc1c(Cl)cc(Cl)cc1Sc1cc(Cl)cc(Cl)c1O`, the Potency result in the assay with DFO2036, with DIV14, in the assay on DIV17, with DIV30, with Dd2 and in the assay on ECU was “inactive” throughout. The Potency result in the assay with FAB9, with GB4, in the assay with HB3 and in the assay on ICS was “inactive” in each case.

In the case of `CCCCC(CC)CN=C(N)NC(N)=NCCCCCCN=C(N)NC(N)=NCC(CC)CCCC` (configuration not stated), the Potency is 3.16 µM (active) in the assay on DFO2036; 1.35 µM (active) in the assay on DIV14; 1.2 µM (active) in the assay on DIV17; 1.2 µM (active) in the assay with DIV30; 2 µM (active) in the assay with Dd2; 1.12 µM (active) with ECU. Moreover, the Potency in the assay with FAB9 was 1.78 µM (active); in the assay with GB4, 1.51 µM (active); with HB3, 2.24 µM (active); with ICS, 0.316 µM (active).

Consider `COc1ccc(/C=C/C(=O)c2ccc(OC)cc2OC)cc1`, for which the Potency is 7.94 µM (active) in the assay on DFO2036; 10.7 µM (active) with DIV14; 16.9 µM (active) in the assay with DIV17; 12 µM (active) in the assay on DIV30; 7.08 µM (active) in the assay on Dd2; 8.91 µM (active) in the assay with ECU. Moreover, the Potency in the assay on FAB9 is 8.91 µM (active); in the assay on GB4 it was 7.57 µM (active); with HB3, 10 µM (active); in the assay with ICS, 12.6 µM (active).

Consider `CC(=O)Nc1c(I)cc(I)c(C(=O)O)c1I`, for which the Potency result in the assay on DFO2036, with DIV14, with DIV17, with DIV30, with Dd2 and with ECU was “inactive” each time. For the same compound, the Potency result in the assay on FAB9, in the assay on GB4, in the assay on HB3 and in the assay on ICS was “inactive” each time.

Turning to `Cc1cccn2c(=O)c(-c3nnn[nH]3)cnc12`, the Potency entry in the assay with DFO2036, in the assay with DIV14, in the assay on DIV17, in the assay on DIV30, with Dd2 and in the assay with ECU was “inactive” throughout. The Potency result in the assay on FAB9, with GB4, with HB3 and with ICS was “inactive” each time.

With `O=c1ccc2ccccc2o1`, the Potency result in the assay on DFO2036, in the assay with DIV14, with DIV17, in the assay on DIV30, with Dd2 and in the assay with ECU was “inactive” in each case. Besides, the Potency entry in the assay with FAB9, in the assay on GB4, with HB3 and with ICS was “inactive” in each case.

Take `C[C@H]1[C@H](NC(=O)/C(=N/OC(C)(C)C(=O)O)c2csc(N)n2)C(=O)N1S(=O)(=O)O` (stereo in doubt): the Potency result in the assay with DFO2036, in the assay with DIV14, with DIV17, with DIV30, in the assay on Dd2 and in the assay on ECU was “inactive” in each case. Further, the Potency result in the assay on FAB9, in the assay on GB4, in the assay with HB3 and with ICS was “inactive” throughout.

Take `CCCCOc1ccc(C(=O)CCN2CCCCC2)cc1`: the Potency result in the assay on DFO2036, with DIV14, in the assay with DIV17, with DIV30, with Dd2 and with ECU was “inactive” throughout. Also, the Potency result in the assay with FAB9, in the assay with GB4, with HB3 and in the assay on ICS was “inactive” in each case.

Consider `Cc1c(N(C)CS(=O)(=O)O)c(=O)n(-c2ccccc2)n1C`, for which the Potency entry in the assay on DFO2036, in the assay with DIV14, in the assay with DIV17, in the assay on DIV30, in the assay with Dd2 and in the assay on ECU was “inactive” throughout. The Potency result in the assay with FAB9, with GB4, in the assay with HB3 and with ICS was “inactive” throughout.

As to `Cc1c(C(C)C)c(=O)n(-c2ccccc2)n1C`, the Potency result in the assay with DFO2036, in the assay on DIV14, with DIV17, with DIV30, in the assay on Dd2 and in the assay with ECU was “inactive” throughout. In addition, the Potency entry in the assay on FAB9, in the assay with GB4, in the assay on HB3 and in the assay on ICS was “inactive” in each case.

For the compound `CCN1CCN(c2cc3c(cc2F)c(=O)c(C(=O)O)cn3C2CC2)CC1`, the Potency entry in the assay on DFO2036, in the assay on DIV14, with DIV17, in the assay with DIV30, with Dd2 and in the assay with ECU was “inactive” each time. Also, the Potency entry in the assay on GB4 and with HB3 was “inactive” each time.

Consider `NCCc1ccn[nH]1`, for which the Potency result in the assay with DFO2036, with DIV14, in the assay with DIV17, with DIV30, with Dd2 and with ECU was “inactive” each time. For the same compound, the Potency entry with FAB9, in the assay with GB4, with HB3 and with ICS was “inactive” in each case.

As to `Nc1ccc(C(=O)Nc2ccccc2N)cc1`, the Potency result in the assay with DFO2036, with DIV14, with DIV17, with Dd2, in the assay with ECU and with FAB9 was “inactive” each time. Besides, the Potency entry with GB4, with HB3 and in the assay on ICS was “inactive” in each case.

With `CCCCN1CCCC1C(=O)Nc1c(C)cc(C)cc1C` (configuration not stated), the Potency result in the assay with DFO2036, in the assay on DIV14, in the assay on DIV17, with DIV30, in the assay on ECU and with FAB9 was “inactive” each time. Moreover, the Potency result in the assay with GB4 and in the assay with HB3 was “inactive” in each case.

As for `C[C@]12CC[C@@H]3c4ccc(O)cc4CC[C@H]3[C@@H]1CC[C@@H]2O`, the Potency result in the assay with DFO2036, in the assay with DIV14, in the assay on DIV17, in the assay on DIV30, with Dd2 and with ECU was “inactive” in each case. For the same compound, the Potency entry in the assay with FAB9, in the assay with GB4, in the assay on HB3 and with ICS was “inactive” throughout.

With `CCOC(=O)COc1ccc2c(C)c(CCN(CC)CC)c(=O)oc2c1Cl`, the Potency entry in the assay on DFO2036, in the assay with DIV14, in the assay on DIV17, in the assay on DIV30, in the assay on Dd2 and in the assay with FAB9 was “inactive” in each case. The Potency result in the assay with GB4, with HB3 and with ICS was “inactive” throughout.

As to `NC(CS)C(=O)O` (configuration not stated), the Potency was 12.6 µM (active) with DFO2036; 6.75 µM (active) in the assay on DIV14; 9.53 µM (active) in the assay with DIV17; 16.9 µM (active) in the assay on DIV30; 8.91 µM (active) in the assay with HB3; 2 µM (active) in the assay on ICS.

For the compound `O=C(Nc1ccc(Oc2ccc(Cl)cc2)c(Cl)c1)c1cc(I)cc(I)c1O`, the Potency result with DFO2036, with DIV14, in the assay on DIV17, with DIV30, with Dd2 and with FAB9 was “inactive” throughout. Further, the Potency entry with GB4 and in the assay on HB3 was “inactive” each time.

As for `Cc1c2oc3c(C)ccc(C(=O)N[C@@H]4C(=O)N[C@H](C(C)C)C(=O)N5CCC[C@H]5C(=O)N(C)CC(=O)N(C)[C@@H](C(C)C)C(=O)O[C@@H]4C)c3nc-2c(C(=O)N[C@@H]2C(=O)N[C@H](C(C)C)C(=O)N3CCC[C@H]3C(=O)N(C)CC(=O)N(C)[C@@H](C(C)C)C(=O)O[C@@H]2C)c(N)c1=O` (I: T[dV]P[Sar][NMeV] / II: T[dV]P[Sar][NMeV]; ester I:1-I:C, II:1-II:C; linker I:N-II:N via Actinocin(9to1)), the Potency is 0.0032 µM (active) in the assay on DFO2036; 0.0038 µM (active) with DIV14; 0.0054 µM (active) with DIV17; 0.0076 µM (active) with DIV30; 0.0045 µM (active) in the assay with Dd2; 0.0032 µM (active) in the assay on ECU. For the same compound, the Potency in the assay with FAB9 was 0.0112 µM (active); with GB4, 0.0048 µM (active); in the assay on HB3, 0.005 µM (active); in the assay with ICS, 0.0025 µM (active).

Turning to `CC(C)COC(=O)OCN1C(=O)CN(CCN2CC(=O)N(COC(=O)OCC(C)C)C(=O)C2)CC1=O`, the Potency entry with DFO2036, in the assay with DIV14, with DIV17, with DIV30, in the assay on Dd2 and in the assay on ECU was “inactive” in each case. Further, the Potency entry in the assay on FAB9, with GB4, in the assay with HB3 and in the assay on ICS was “inactive” each time.

With `COc1cccc(CCc2ccccc2OCC(CN(C)C)OC(=O)CCC(=O)O)c1` (configuration not stated), the Potency in the assay with DFO2036 is 11.2 µM (active); with DIV14, 2.13 µM (active); with DIV17 it was 2.39 µM (active); in the assay on DIV30 it was 6.75 µM (active); in the assay on Dd2, 1.41 µM (active); in the assay on ECU, 4.47 µM (active). Besides, the Potency in the assay with GB4 was 2.13 µM (active); in the assay on HB3, 12.6 µM (active); with ICS, 1.12 µM (active).
